GLS inhibitor: qHTS for Inhibitors of Glutaminase (GLS) | Glutaminase kidney isoform, mitochondrial (Homo sapiens), O94925 | GLS enzymatic activity, qHTS titration | 0.21% of 410,000 active | Potency, µM (top dose mostly 45.5 µM), usual class: inhibitors
Target sequence (O94925 whole entry, looked up, canonical isoform): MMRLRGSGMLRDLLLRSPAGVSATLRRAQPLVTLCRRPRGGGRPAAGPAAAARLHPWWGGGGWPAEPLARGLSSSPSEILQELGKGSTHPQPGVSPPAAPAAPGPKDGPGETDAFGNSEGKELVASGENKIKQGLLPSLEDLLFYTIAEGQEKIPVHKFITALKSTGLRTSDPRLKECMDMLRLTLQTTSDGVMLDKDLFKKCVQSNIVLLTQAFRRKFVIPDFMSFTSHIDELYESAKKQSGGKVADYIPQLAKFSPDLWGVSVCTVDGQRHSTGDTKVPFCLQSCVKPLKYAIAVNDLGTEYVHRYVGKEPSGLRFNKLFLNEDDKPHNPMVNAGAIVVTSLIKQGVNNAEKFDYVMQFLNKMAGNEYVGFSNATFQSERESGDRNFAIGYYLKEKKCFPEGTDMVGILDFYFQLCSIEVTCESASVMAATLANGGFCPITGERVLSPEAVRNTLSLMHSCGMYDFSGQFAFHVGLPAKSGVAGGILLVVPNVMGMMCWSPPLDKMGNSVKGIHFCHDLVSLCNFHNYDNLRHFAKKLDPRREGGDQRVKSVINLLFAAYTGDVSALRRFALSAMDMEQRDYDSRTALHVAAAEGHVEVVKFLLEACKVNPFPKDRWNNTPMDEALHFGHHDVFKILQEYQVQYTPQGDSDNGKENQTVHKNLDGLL
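hKGA in 45 mM KH2PO4 pH 8.2, 0.02% Tween-20 with pin-transferred compounds; 1 mM L-glutamine (stock) plus glutamate oxidase/HRP/Amplex Red coupling added. Fluorescence read initially and after 30 min at RT.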
PGK inhibitor: qHTS Assay to Find Inhibitors of Phosphoglycerate Kinase | 0.043% of 380,000 active | PGK/GAPDH coupled, Kinase-Glo luminescence, 60 min | Phosphoglycerate kinase, glycosomal (Trypanosoma brucei brucei), P07378 | Potency, µM (doses to about 57.5 µM), hits mostly inhibitors; note: nearly all actives have a fitted effect of over 60% in size
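Luminescent ATP detection (Kinase-Glo Plus) follows a 60-minute room-temperature incubation, with wells lacking PGK as controls. Buffer: 100 mM TEA (pH 7.6), 5 mM MgCl2, 0.01% Tween-20. Coupling enzyme GAPDH (100 nM final) supplies unstable 1,3-BPG in-well.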
Pin1 inhibitor: qHTS Assay to Find Inhibitors of Pin1; Peptidyl-prolyl cis-trans isomerase NIMA-interacting 1 (Homo sapiens), Q13526; Pin1 FP peptide displacement, HiFluor488, 10 min; Potency, µM (doses to about 115 µM), actives largely listed as inhibitors; 0.009% of 390,000 active; active = well fitted inhibition curve with a large enough effect in the polarisation, with a control signal flat, not every such curve was filed as active; inconclusive = small, poorly fitted or top-dose-only effect, or effect the other way, or a change in a side signal; inactive = no such curve, though single readings can be large or run the other way; the % refers to the polarisation
IDH1 R132H inh: qHTS for Inhibitors of mutant isocitrate dehydrogenase 1 (IDH1): qHTS; IDH1-R132H enzyme, NADPH consumption, diaphorase/resazurin fluorescence; Potency, µM (titrated, usually from 76.6 µM), actives largely listed as inhibitors; 0.093% of 390,000 active; AID 602179, 2012; note: nearly all actives have a fitted effect of over 65% in size
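IDH1-R132H (0.5 ug/mL) preincubated 30 min with compound, then NADPH (0.016 mM) and alpha-KG (2 mM) added; 80 min at RT, pH 7.5. Remaining NADPH coupled via diaphorase/resazurin to fluorescence (540/590 nm); concentration-response curves normalized to no-enzyme control.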
IDH1 autofl: qHTS for Inhibitors of mutant isocitrate dehydrogenase 1 (IDH1): Cherrypicks Autofluorescence Interference; shares compounds with IDH1 R132H inh; AID 623980, 2012; Resorufin detection reagent fluorescence interference, cell-free; inhibition of signal, % at 51.2 µM; 750 tested, under 10 active
IDH1 WT: qHTS for Inhibitors of mutant isocitrate dehydrogenase 1 (IDH1): Cherrypicks in WT IDH1; shares compounds with IDH1 R132H inh; WT IDH1 enzyme, NADPH diaphorase/resazurin fluorescence; Potency, µM (top dose mostly 115 µM), hits mostly inhibitors; 9% of 750 active; note: nearly all actives have a fitted effect of over 55% in size
IDH1 R132H conf: qHTS for Inhibitors of mutant isocitrate dehydrogenase 1 (IDH1): Confirmation of Cherrypicks; shares compounds with IDH1 R132H inh; IDH1 R132H enzyme, NADPH diaphorase/resazurin fluorescence; Potency, µM (highest dose often 76.6 µM), usual class: inhibitors; 83% of 750 active; AID 624002, 2012; note: nearly all actives have a fitted effect of over 50% in size
Hits are given with their value; - = inactive; ? = inconclusive; . = no result given. In the library only some 0.33% were active in any assay of this set; here they are far more common. Unless noted, calls come from the whole dose curve; as a rule, active = well fitted curve in the direction sought with a large enough effect; inconclusive = small, poorly fitted or top-dose-only effect, or another doubt; inactive = no such curve, though single readings can be large; an effect the other way counts as inactive or inconclusive.

SMILES	GLS inhibitor	PGK inhibitor	Pin1 inhibitor	IDH1 R132H inh	IDH1 autofl	IDH1 WT	IDH1 R132H conf
O=C(NC1CCCC1)C(c1ccc(F)cc1)N(C(=O)c1csnn1)c1ccccc1 (stereo not given)	-	-	-	-	.	.	.
C[C@@H](C(=O)O)c1ccc(C2CCCCC2)c2ccccc12	-	.	.	.	.	.	.
CCCCC(NC(=O)CCc1c(C)c2cc3c4c(oc3c(C)c2oc1=O)CCCC4)C(=O)O (stereo not given)	-	-	?	46µM	-	-	25µM
CCOc1cc(/C=C(\C#N)C(=O)Nc2cccc(C(=O)O)c2)cc(Br)c1OC(=O)c1ccc(OC)cc1	-	-	?	52µM	-	71µM	32µM
Cc1nc([N+](=O)[O-])c(Br)n1CC(=O)c1ccc2ccccc2c1	-	-	-	?	-	?	28µM
COc1cccc(C2c3c(ncn(-c4ccc(NC(C)=O)cc4)c3=N)Oc3ccc4ccccc4c32)c1 (stereo not given)	.	.	-	.	.	.	.
CCOC(=O)c1c(-c2ccc(C)o2)csc1NC(=O)CN1CCCCC1	-	-	-	-	.	.	.
CCC(c1nnnn1C1CCCCC1)N(Cc1ccco1)Cc1cc2ccc(OC)cc2[nH]c1=O (stereo not given)	-	-	?	?	-	-	?
CCn1cc(C(=O)NCc2ccco2)c(=O)c2cc(S(=O)(=O)N3CC(C)CC(C)C3)ccc21 (stereo not given)	-	-	-	5.2µM	-	-	2.5µM
CCCCOC(=O)CSC1=C(C#N)C(c2ccccc2OC)C(C#N)C(=O)N1 (stereo not given)	-	-	-	?	-	-	45µM
CCOC(=O)C1Nc2c(F)cc(C)cc2C2c3ccccc3CC12 (stereo not given)	-	-	-	-	.	.	.
Cc1cc(N2C(=O)c3ccccc3C2=O)no1	.	.	-	.	.	.	.
c1cnc2cc3c(cc2n1)[C@@H]1CNC[C@@H]3C1	-	.	.	.	.	.	.
Cc1ccc(O)c(NC(=S)NC(=O)CC(C)C)c1	-	-	-	-	.	.	.
CCN(CC)C(=O)c1sc2c(c1C)c(=O)n(CCc1ccccc1)c(=O)n2Cc1cc(C)ccc1C	-	-	-	10µM	-	-	8.9µM
NC(N)=NCCCC(N)C(=O)O (stereo not given)	-	.	.	.	.	.	.
Cc1ccccc1N1CC(=O)N(c2ccccc2C)CC1=O	-	-	-	-	.	.	.
CCCCOc1ccc(/C=N/NC(=S)Nc2cccc(C)c2C)cc1	-	-	?	?	-	-	11µM
CCc1nn2c(=O)cc(NC3CNC3)nc2s1	.	.	-	.	.	.	.
COc1cccc(NC(=O)c2sc3nc(N4CCOCC4)c4c(c3c2N)CCCC4)c1	-	-	-	?	-	-	7.1µM
CC(=O)N1CCN(c2ccccc2NC(=O)c2ccc(-c3cccc([N+](=O)[O-])c3)o2)CC1	-	-	-	?	-	-	?

High-throughput results deposited in PubChem by National Center for Advancing Translational Sciences (NCATS).
